# High-throughput results from PubChem.
# D2 antagonist: antagonists of human D2 dopamine receptor | P14416 | HEK293 TREx D2 cells, calcium flux, dopamine EC80 | inhibition, % at 10 µM | 2% of 340,000 active | AID 485344; in the data active = inhibition above about 30%; inactive = below that, where a call was filed; also: 0% is about no effect
# Target sequence (P14416 whole entry, looked up): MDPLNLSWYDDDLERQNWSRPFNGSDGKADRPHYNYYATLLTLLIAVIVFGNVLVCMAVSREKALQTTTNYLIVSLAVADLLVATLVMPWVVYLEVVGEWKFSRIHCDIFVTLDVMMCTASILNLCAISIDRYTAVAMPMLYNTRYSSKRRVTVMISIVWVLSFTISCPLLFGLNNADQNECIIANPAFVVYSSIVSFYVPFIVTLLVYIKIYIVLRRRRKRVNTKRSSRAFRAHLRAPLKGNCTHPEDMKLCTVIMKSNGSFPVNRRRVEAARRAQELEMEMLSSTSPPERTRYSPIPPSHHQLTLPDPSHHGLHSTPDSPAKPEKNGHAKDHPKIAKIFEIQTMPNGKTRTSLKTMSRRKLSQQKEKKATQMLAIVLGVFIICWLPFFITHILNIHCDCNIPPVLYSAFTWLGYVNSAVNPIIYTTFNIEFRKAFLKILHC
#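 Tetracycline-induced HEK293 TREx cells expressing D2 receptor forced-coupled to calcium signalling, loaded with no-wash calcium dye. Compounds added and calcium flux read 180 s, then dopamine added at EC80 and read a further 180 s.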
# B2AR arrestin: beta2AR (human) beta-arrestin recruitment activity; P07550; 0.02% of 330,000 active; Potency, µM (titrated, usually from 46.1 µM), for the others: at the top dose activation, actives largely listed as activators; beta-arrestin recruitment to beta2AR, cell-based reporter; active = well fitted activation curve with a large enough effect;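 also: potency is read from the fitted curve at half-maximal effect; 0% = DMSO controls and full agonism = EC100 isoproterenol or metaproterenol; nearly all actives have a fitted effect of over 65% in size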
# D2 ag-1: D2 dopamine receptor (human) agonism; HEK293 T-REx D2 cells, calcium flux agonist mode; P14416; 0.53% of 340,000 active; activation, % at 2 µM; AID 485358;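 active = activation over 3 SD above normal in the single-dose calcium agonist read, cut at about 30% in these data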; also: 0% is about no effect
#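 Agonism scored from kinetic calcium signal (1 read/sec, 180 s) following compound pin transfer, after a 10 s baseline. Cells: HEK293 Trex line expressing inducible D2 receptor coupled to calcium, dye-loaded after overnight culture at 30 C.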
# D2 PAM-1: positively modulates the human D2 dopamine receptor allosterically. HEK293 T-REx D2, calcium flux, EC20 dopamine potentiation. 0.34% of 340,000 active. potentiation, % at 10 µM;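 active = potentiation over 3 SD above the plate norm, cut at about 30% in these data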; also: 0% is about no effect
#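 Tetracycline-induced HEK293 T-REx cells force-coupled to calcium signalling expressed D2; compounds were pin-added after a 10 s baseline, read kinetically 180 s, then an EC20 dopamine challenge followed with a further 180 s calcium read.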
# D2 PAM-2: potentiates the human D2 dopamine receptor allosterically. P14416. 0.23% of 360,000 active. DiscoveRx D2 beta-arrestin cells, luminescence, 90 min; 100% = 57 uM dopamine signal. potentiation, % (concentration not given with the values); in the data active = potentiation above about 50%
#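 D2 cells co-treated with compound plus 50 nM dopamine (EC20) for 90 min at 37 deg C to detect potentiation. Beta-arrestin recruitment was read as enzyme-fragment luminescence after 1 h at ambient temperature. Full response was set by 57 uM dopamine.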
# D2 ag-2: human D2 receptor agonism in beta-arrestin assay; P14416; DiscoveRx PathHunter D2 beta-arrestin, luminescence, 90 min; 100% = 57 uM dopamine signal; activation, % (test concentration not listed); 0.084% of 360,000 active; in the data active = activation above about 40%
#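 DiscoveRx PathHunter D2 beta-arrestin cells (2,100/well) attached overnight, then compound-stimulated 90 min at 37 C in HBSS/10 mM HEPES/0.1% Tween-20 buffer; beta-galactosidase complementation read by luminescence after 1 h at ambient temperature. Dopamine 57 uM final (EC100) as control.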
# * = called active by the depositor; ? = inconclusive; / = no result given; ! = a repeat was not active. Shown are actives, neighbours in structure and some others; about 2.4% of the full set was active somewhere.
SMILES,D2 antagonist,B2AR arrestin,D2 ag-1,D2 PAM-1,D2 PAM-2,D2 ag-2
N#Cc1c(-c2ccco2)cc(-c2cccnc2)nc1N,-1,1%,0,18,5,-1
COc1cc(C(=O)NC23CC4CC(CC(C4)C2)C3)cc(OC)c1OC,10,-1%,0,-9,-7,-6
Cc1ccc(NC(=O)CN(C)C(=O)CSc2nnc(N)s2)cc1,1,0%,0,7,-5,3
COc1ccc(N2CCN(CCCNC(=O)c3cc4sccc4n3C)CC2)cc1,40*,-1%,38*,-27,-22,4
O=c1c2cccc3c(N4CCOCC4)ccc(c32)c2nc3ccccc3n12,-16,0%,18,10,/,/
O=c1c(-c2ccc(Cl)cc2)cnc2n1CCS2,-19,0%,0,3,-1,-3
CN1C2=C(C#N)C(c3ccccc3)(C(F)(F)F)NC(=O)N2c2ccccc21 (centres undefined),32*,-1%,0,13,6,2
O=C(CN1CCN(Cc2ccccc2)CC1)Nc1cccc(C(F)(F)F)c1,39*,0%,0,-24,-14,-2
CC1CCCN(CCOc2ccc(Br)cc2)C1 (centres undefined),63*,0%,0,-29,-19,0
COc1ccc(Cl)cc1NS(=O)(=O)c1cccc(C(=O)NCC(c2ccco2)N2CCCC2)c1 (centres undefined),39*,0%,0,-22,-50,-7
Nc1nc(CN2CCN(C(=O)c3ccco3)CC2)nc(Nc2cccc(Cl)c2)n1,-19,0%,38*,0,27,?
COC(=O)c1c(NC(=O)C(C)C)sc2c1C(C(=O)OC)CC2 (centres undefined),0,0%,0,47*,-7,-3
COc1ccc(S(=O)(=O)NC2CC(=O)N(c3ccc(C)c(C)c3)C2)cc1 (centres undefined),-6,0%,0,-9,1,1
CC(=O)N1CCN(C(=O)CCc2nc3ccccc3c(=O)[nH]2)CC1,/,0%,/,/,-9,-3
CN(C)c1nc(SCC(=O)Nc2ccccc2)nc(N2CCOCC2)n1,31*,0%,1,2,2,-18
COc1ccc(-c2oc3ncnc(NCCCN(C)C)c3c2-c2ccc(OC)cc2)cc1,54*,0%,-2,-22,-15,-3
COc1cc(C(C)=O)ccc1COc1ccc(C(=O)OCC(=O)NC2CCS(=O)(=O)C2)cc1OC (centres undefined),5,-4%,0,2,-18,-3
Cc1ccc(NC(=O)C2CCCN(c3ncccn3)C2)cc1F (centres undefined),8,-1%,-1,-7,-4,-2
CCN(C(=O)c1cc2c(s1)-c1ccccc1OC2)c1cccc(C(F)(F)F)c1,/,/,0,9,/,/
O=C(c1ccc(-c2ccccc2)cc1)C1CCCN(C(=O)c2ccncc2)C1 (centres undefined),0,0%,0,2,-2,-17
C[C@@H]1NC(=O)c2cc([N+](=O)[O-])cc(I)c2OCC[C@@H](C(N)=O)NC(=O)[C@H](CCCCN)NC1=O,-1,-4%,0,6,-7,-1
CCOc1ccc(NC(=O)CSc2nnc(-c3ccccc3Cl)n2Cc2ccco2)cc1,8,0%,1,-5,-25,-2
COc1ccc(-c2nnc(CSc3ncnc4sc5c(c34)CCC5)o2)cc1OC,1,0%,-2,-4,3,-2
O=c1onc(-c2ccc(Cl)cc2Cl)n1-c1cccnc1,5,0%,0,12,59*,60*
COc1cc(CN2CCC(C(=O)NCC(C)(C)CN(C)C)CC2)ccc1OCc1ccccc1,-8,-1%,1,12,-18,1
COc1cccc(-c2noc(C3CCCN(C(=O)c4ccc(F)cc4F)C3)n2)c1 (centres undefined),33*,0%,-1,19,0,-4
